From PubChem BioAssay
Rows were chosen to be rich in hits. Some 21% of all compounds tested hit in one or more screens of this group.
Pf growth 48h – Primary qHTS for delayed death inhibitors of the malarial parasite plastid, 48 hour incubation; AID 504832, 2011; actives 5.9% (n = 310,000); P. falciparum luciferase growth in erythrocytes, 48 h; Potency, µM (titrated, usually from 28.7 µM), inactives show at the highest dose activity change, negative = inhibition, usual class: inhibitors; further: potency means the concentration at half of the fitted maximal effect; on the % scale 0 is the no-effect control and ±100 the full control effect
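First compound was added to culture medium, then infected red cells at 0.1% parasitemia and 2% hematocrit (final). After incubation at 37 C under 5% CO2, luciferase detection reagent was dispensed and light output recorded.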
NS1 function inh – qHTS Assay for Inhibitors of Influenza NS1 Protein Function; Potency, µM (highest dose often 46.1 µM), for the others: top-dose activity, positive = more growth; actives 0.4% (n = 270,000); AID 2326, 2010; calls by dose curve; further: potency means the concentration at half of the fitted maximal effect; actives are rising curves; nearly all actives have a fitted effect of over 50% in size
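Compounds were scored for reversing the slow growth caused by influenza A NS1 in S. cerevisiae, measured by optical density at 600 nm. Assay medium contained 2% galactose at pH 6.0; NS1-free yeast of the same strain were the positive control.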
Sm TGR block – qHTS Assay for the Inhibitors of Schistosoma Mansoni Peroxiredoxins; Schistosoma mansoni thioredoxin glutathione reductase (TGR), Q962Y6; AID 485364, 2010; Potency, µM (top dose mostly 114 µM), for the others: at the top dose activity change, negative = inhibition, hits mostly inhibitors; purified TGR, DTNB reduction, TNB absorbance 405 nm; actives 3% (n = 360,000); further: potency means the concentration at half of the fitted maximal effect; on the % scale 0 is the no-effect control and ±100 the full control effect; nearly all actives have a fitted effect of over 60% in size
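TGR 20 nM + NADPH 100 uM (dispensed conc.), cpd preinc 15 min RT; start with NADPH (500 uM addition) then DTNB (15 mM addition). Kinetic TNB absorbance, 405 nm filter. Four-parameter Hill fit across titration.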
Pf growth 96h – Primary qHTS for delayed death inhibitors of the malarial parasite plastid, 96 hour incubation; P. falciparum luciferase reporter growth, 96 h; Potency, µM (titrated, usually from 28.7 µM), for inactives: at the highest dose activity change, negative = inhibition, hits mostly inhibitors; actives 6.9% (n = 320,000); AID 504834, 2011; further: potency means the concentration at half of the fitted maximal effect; on the % scale 0 is the no-effect control and ±100 the full control effect
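Delayed-death screen, second-generation endpoint: infected erythrocytes, 2% hematocrit, 0.05% parasitemia final; 96 hours at 37 C, 5% CO2; luciferase detection reagent; luminescence decrease equals reduced growth.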
Shiga inhibitor – A qHTS for Small Molecule Inhibitors of Shiga Toxin. inhibition, % at 38.7 µM. Vero cells, Shiga toxin protein synthesis inhibition reporter. actives 9.2% (n = 290,000); in the data active means inhibition mostly above about 28%, no sharp cut-off; inactive means mostly below about 43%; further: 0% is about no effect
CHX counter – Cycloheximide Counterscreen for Small Molecule Inhibitors of Shiga Toxin; max response, %; cell reporter, cycloheximide protein synthesis inhibition counterscreen; AID 2314, 2010; actives 12% (n = 300,000); in the data active means max response mostly above about 13%, no sharp cut-off; inactive means mostly below about 14%; further: read at 38.3 µM for the half of the compounds with a filed dose; 0% is about no effect
* = called active by the depositor; i = inactive; ? = inconclusive; · = no result shown. Unless noted, the call rests on the fitted dose curve; in most records, active means well fitted curve in the direction sought with a large enough effect; inconclusive means small, poorly fitted or top-dose-only effect, or another doubt; inactive means no such curve, though single readings can be large; an effect the other way counts as inactive or inconclusive.

SMILES	Pf growth 48h	NS1 function inh	Sm TGR block	Pf growth 96h	Shiga inhibitor	CHX counter
CCCn1cc(S(=O)(=O)c2ccccc2)c(=O)c2cc(F)c(N3CCCC(C)C3)cc21 (stereo unspecified)	·	·	0%	·	·	·
CCOc1ccccc1OCC(=O)Nc1nc2ccccc2[nH]1	6%	·	3%	-2%	52*	22*
CCC(C)N(C(=O)COc1ccccc1C#N)C1CCS(=O)(=O)C1 (stereo unspecified)	2%	·	6%	?	·	·
Cc1ccc(-c2nn3c(=O)c(C)nnc3s2)cc1	-18%	-5%	0%	27%	23	27*
CC(=O)c1ccc(NC(=O)CC(C)S(=O)(=O)c2ccc3c(c2)CCN3C(C)=O)cc1 (stereo unspecified)	0%	3%	3%	39%	-2	-2
CCS(=O)(=O)N1CCC(C(=O)Nc2cc(Cl)ccc2O)CC1	0%	-95%	4%	32%	-3	-4
Cc1ccc(S(=O)(=O)N(Cc2c(F)cccc2Cl)C(=O)N2CCN(C)CC2)cc1	?	·	-1%	9%	·	·
CCCn1c2ccccc2c2cnn(CC(=O)N3CCCC(C)C3)c(=O)c21 (stereo unspecified)	·	·	3%	·	·	·
CCc1nn(C(CC)C(=O)NCCCN2CC(C)CC(C)C2)c(=O)c2cc3oc(C)cc3n12 (stereo unspecified)	?	-12%	7%	0.19µM*	10	-3
O=C(NCCc1ccccn1)C1CCCN1S(=O)(=O)c1ccc(Cl)cc1 (stereo unspecified)	16%	10%	8%	5%	8	-1
CN(C)S(=O)(=O)c1ccccc1N=C=S	0%	0%	16µM*	26%	-2	0
N#Cc1ccc(NC(=O)Nc2ccc(Oc3ccc(NC(=O)Nc4ccc(C#N)cc4)cc3)cc2)cc1	1.7µM*	18%	-1%	?	27	6
Cc1cccc(NC(=O)/C(=C\c2cccs2)NC(=O)c2ccccc2)c1	?	9%	1%	239%	18	14
Cc1nc2c(c(-c3ccccc3)c1C#N)C(=O)c1ccccc1-2	11%	-7%	7%	30%	-11	-3
Cc1onc(-c2c(F)cccc2Cl)c1C(=O)Nc1cccc(S(=O)(=O)NCc2ccco2)c1	-26%	·	28µM*	?	59*	38*
CCOC(=O)c1cc2c(=O)n3ccccc3nc2n(C(C)C)c1=NC(=O)c1c(-c2c(F)cccc2Cl)noc1C	3.7µM*	?	-10%	?	-15	-1
COc1ccnc(Oc2ccc(Cl)cc2)c1C#N	i	·	1%	71%	51	16
O=C(Nc1ccc(S(=O)(=O)N2CCOCC2)cc1)c1ccc(CN2CCc3ccccc3C2)cc1	12µM*	4%	3%	-62%	-7	-3
COC(=O)c1ccc(Nc2nc(C)nc3c2nnn3Cc2ccccc2)cc1	-23%	10%	0%	?	-10	-2
CCn1c(SCC(=O)N(Cc2ccccc2)C2CCS(=O)(=O)C2)nc2ccccc2c1=O (stereo unspecified)	5.2µM*	-7%	0%	·	-16	-7
O=C(Nc1cccc(Cl)c1Cl)C1CCN(C(=O)c2cccs2)CC1	9%	4%	-8%	21%	-4	-7
COC(=O)c1ccc(Oc2c(F)c(F)nc(N3CCOCC3)c2F)cc1	25%	·	3%	-19%	-3	8
COc1ccc(CCN2CC(C(=O)NCCc3ccccc3C(F)(F)F)CCC2=O)cc1 (stereo unspecified)	-1%	-9%	-15%	4%	70*	66*
CCC1CN(CC(=O)NCc2cccc(Br)c2)c2ccccc2S1 (stereo unspecified)	·	·	-3%	·	·	·
CCn1cc(Br)c(C(=O)NN)n1	58%	-3%	1%	27%	71	58*
SMILES	Pf growth 48h	NS1 function inh	Sm TGR block	Pf growth 96h	Shiga inhibitor	CHX counter
CCCS(=O)(=O)c1c(S(=O)(=O)CCC)c2c3ccccc3ccn2c1C(=O)OC	12µM*	27%	?	45%	0	-3
CCn1c(SCC(=O)N2CCCC(C)C2)nnc1-c1ccco1 (stereo unspecified)	12%	4%	-4%	?	45	1
CCCCn1cc(S(=O)(=O)c2ccc(CC)cc2)c(=O)c2cc(F)c(N3CCOCC3)cc21	·	·	-8%	·	·	·
COc1ccc(/C=C(\C#N)C(=O)NCc2cccs2)cc1OC	-5%	-2%	2%	?	-4	1
COc1ccccc1CNC(=O)C(=O)NCC1CCCO1 (stereo unspecified)	54%	4%	1%	5.9µM*	62*	24*
CCN(CC)c1ccc(CNc2ccc3c(c2)ncn3C(C)(C)C)cc1	-27%	-3%	?	1%	-3	7
NC(=O)c1ccsc1NC(=O)CSc1nnc(Nc2ccccc2)s1	?	15%	4%	?	-1	14
COc1ccc(-c2c3c(=O)n(C)c(=O)n(C)c3c3c(-c4ccccc4)nc4ccccc4n23)cc1	·	·	6%	·	·	·
CC(=O)c1c(C)[nH]c(C(=O)Nc2cccc(S(=O)(=O)N(C)c3ccccc3)c2)c1C	?	·	2%	?	2	-5
COc1ccc(/C=C2\SC(N3CCCCC3)=NC2=O)cc1OC	·	-3%	9%	20%	34	9
Nc1nonc1C(=O)N/N=C/c1ccc(-c2cccc(C(=O)O)c2)o1	25%	·	8%	?	51*	29*
Cc1oc2c(c1C(=O)c1ccccc1)C(=O)C(=O)c1ccccc1-2	9.3µM*	-169%	?	13µM*	-5	11
CCOc1ccc2c(c1)[N+](C)(C)C(C)(C)C=C2C	1.2µM*	·	0%	-24%	-10	-3
Cc1cc(C)cc(NC2=C(N)C(=O)c3ccccc3C2=O)c1	?	-1%	-1%	-7%	122*	43*
CCOC(=O)c1cn(CC)c2cc(N3CCN(C)CC3)c(F)cc2c1=O	12µM*	4%	-12%	?	-6	-4
CCOC(=O)CN1N=C(c2ccc(C)cc2)CCC1=O	30%	2%	8%	?	0	-1
O=C(COc1cccc(C(F)(F)F)c1)NNC(=O)Cc1ccc(S(=O)(=O)N2CCOCC2)s1	13µM*	·	2%	?	·	·
C[N+]1(C)CCc2cc(O)c(O)cc2[C@H]1Cc1ccc(O)c(O)c1	·	-1%	·	·	·	·
COCc1ccc(CN2CCC(CO)(CC3CCCCO3)CC2)o1 (stereo unspecified)	8%	8%	-25%	?	3	1
Cc1ccc2c(C)c(C(=O)N(C)C(C)c3ccon3)oc2c1C (stereo unspecified)	-10%	-13%	?	-24%	83*	59*
CC[C@@H](C)[C@@H](O)[C@H](C)C(=O)[C@H](C)/C=C(\C)C[C@H](C)[C@@H]1OC(=O)[C@H]1CC	·	·	·	·	-17	4
Cc1cccc(-n2nnnc2SCC(=O)c2cc(C)n(CC3CCCO3)c2C)c1 (stereo unspecified)	-24%	-12%	-18%	?	26	13
Cc1ccc(Nc2c(-c3ccc(N4CCOCC4)cc3)nc3cnccn23)cc1	?	4%	-2%	?	44	7.8*
